Results filed as inconclusive are left out. Calls of active or inactive are those of the source. Calls come from the whole dose curve; as a rule, active = well fitted curve in the direction sought with a large enough effect in the repeat runs; inconclusive = weak or mixed curves; inactive = no such curve, though single readings can be large; an effect the other way counts as inactive or inconclusive.
How the values were obtained:
[1] = qHTS RealTime-Glo MT Cell Viability Assay in HEK293 cells - 0 hour (AID 1224880); note: top concentration of the series differs between compounds; nearly all actives have a fitted effect of over 45% in size
In short: (§1)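 600 HEK293 cells per well, dispensed already mixed with RealTime-Glo MT reagents. Compound dosing came 5 h later. The same wells were read for luminescence at 0, 8, 16, 24, 32 and 40 h of exposure at 37 C.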

[2] = A CellTox Green Cytotoxicity Assay to monitor cytotoxicity in HEK293 cells - 32 hour (AID 1224881); note: nearly all actives have a fitted effect of over 40% in size
In short: (§2)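 Dead-cell fluorescence measured kinetically: asymmetric cyanine dye, HEK293, 600 cells/well, 5 h settle, 23 nL cpd/DMSO, 37 C, reads 0–40 h every 8 h.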

[3] = A CellTox Green Cytotoxicity Assay to monitor cytotoxicity in HepG2 cells - 0 hour (AID 1224882); note: nearly all actives have a fitted effect of over 35% in size
In short: (§3)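 First, HepG2 cells (600/well) mixed with reagent were plated; second, after 5 h at 37 C they received compounds via pintool; third, fluorescence was measured at 0 h through 40 h at 8 h intervals.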

[4] = A CellTox Green Cytotoxicity Assay to monitor cytotoxicity in HepG2 cells - 32 hour (AID 1224883); note: nearly all actives have a fitted effect of over 50% in size
In short: as §3

[5] = A CellTox Green Cytotoxicity Assay to monitor cytotoxicity in HEK293 cells - 8 hour (AID 1224884); note: nearly all actives have a fitted effect of over 35% in size
In short: as §2

[6] = qHTS RealTime-Glo MT Cell Viability Assay in HepG2 cells - 16 hour (AID 1224885); note: nearly all actives have a fitted effect of over 50% in size
In short: (§4)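 HepG2 cells (600/well) were dispensed with RealTime-Glo reagents, incubated 5 h at 37 °C, then treated with compounds in DMSO for up to 40 h. Nonlytic NanoLuc luminescence reflecting viable cells was read at each stated time point.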

[7] = qHTS RealTime-Glo MT Cell Viability Assay in HEK293 cells - 24 hour (AID 1224886); note: top concentration of the series differs between compounds; nearly all actives have a fitted effect of over 50% in size
In short: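 HEK293 cells seeded with NanoLuc/prosubstrate reagent, rested 5 h at 37 C, then dosed and kept at 37 C up to 40 h. Nonlytic real-time luminescence from viable cells read at 0, 8, 16, 24, 32 and 40 h.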

[8] = qHTS RealTime-Glo MT Cell Viability Assay in HEK293 cells - 8 hour (AID 1224887); note: top concentration of the series differs between compounds; nearly all actives have a fitted effect of over 50% in size
In short: as §1

[9] = A CellTox Green Cytotoxicity Assay to monitor cytotoxicity in HEK293 cells - 16 hour (AID 1224888); note: nearly all actives have a fitted effect of over 35% in size
In short: as §2

[10] = qHTS RealTime-Glo MT Cell Viability Assay in HepG2 cells - 0 hour (AID 1224889); note: nearly all actives have a fitted effect of over 50% in size
In short: as §4
% is set by controls: 0 for no effect and ±100 for the full control effect.

Nc1ccc2cc(S(=O)(=O)O)ccc2c1
inactive: outcome [1] | Potency [2] | Potency [3] | Potency [4] | Potency [5] | outcome [6] | Potency [7] | Potency [8] | Potency [9] | Potency [10]

O=c1[nH]c(=O)n([C@H]2O[C@H](CO)[C@@H](O)[C@@H]2O)cc1/C=C\Br
inactive: outcome [1] | Potency [2] | Potency [3] | Potency [4] | Potency [5] | outcome [6] | Potency [7] | Potency [8] | Potency [9] | Potency [10]

O=C(O)/C=C/c1ccc(Cn2ccnc2)cc1
inactive: outcome [1] | Potency [2] | Potency [3] | Potency [4] | Potency [5] | outcome [6] | Potency [7] | Potency [8] | Potency [9] | Potency [10]

COc1cc(C(=O)N2CCOCC2)cc(OC)c1OC
inactive: outcome [1] | Potency [2] | Potency [3] | Potency [4] | Potency [5] | outcome [6] | Potency [7] | Potency [8] | Potency [9] | Potency [10]

NC(=S)Nc1cccc2ccccc12
inactive: activity change, negative = cytotoxicity [1] 29.3% [at 6.97 µM] | cytotoxicity increase [2] -1.04% [at 6.97 µM] | cytotoxicity [3] 5.93% [at 6.97 µM] | cytotoxicity increase [4] 0.974% [at 6.97 µM] | cytotoxicity increase [5] 15.1% [at 6.97 µM] | activity change, negative = cytotoxic [6] -0.289% [at 6.97 µM] | activity change, negative = cytotoxicity [7] 15.9% [at 6.97 µM] | activity change, negative = cytotoxicity [8] 11.2% [at 6.97 µM] | activity change [9] 0.057% [at 6.97 µM, stronger effect = higher value] | activity change, negative = cytotoxicity [10] 6.18% [at 6.97 µM]

Cc1ccc(Nc2ccc(O)c3c2C(=O)c2ccccc2C3=O)cc1
inactive: outcome [1] | Potency [2] | Potency [3] | Potency [4] | Potency [5] | outcome [6] | Potency [7] | Potency [9]

CCCCNc1ccccc1
inactive: outcome [1] | Potency [2] | Potency [3] | Potency [4] | Potency [5] | outcome [6] | Potency [7] | Potency [8] | Potency [9] | Potency [10]

NCC[C@H](O)C(=O)N[C@@H]1C[C@H](N)[C@@H](O[C@H]2O[C@H](CN)[C@@H](O)[C@H](O)[C@H]2O)[C@H](O)[C@H]1O[C@H]1O[C@H](CO)[C@@H](O)[C@H](N)[C@H]1O
inactive: activity change, negative = cytotoxicity [1] 1.06% [at 0.29 µM] | cytotoxicity increase [2] 0.628% [at 0.29 µM] | cytotoxicity [3] -4.16% [at 0.29 µM] | cytotoxicity increase [4] -0.727% [at 0.29 µM] | cytotoxicity increase [5] -8.01% [at 0.29 µM] | activity change, negative = cytotoxic [6] 3.3% [at 0.29 µM] | activity change, negative = cytotoxicity [7] 4.59% [at 0.29 µM] | activity change, negative = cytotoxicity [8] 2.61% [at 0.29 µM] | activity change [9] 0.183% [at 0.29 µM, stronger effect = higher value] | activity change, negative = cytotoxicity [10] 7.1% [at 0.29 µM]

Nc1ncnc2c1ncn2Cc1c(F)cccc1Cl
inactive: outcome [1] | Potency [2] | Potency [3] | Potency [4] | Potency [5] | outcome [6] | Potency [7] | Potency [8] | Potency [9] | Potency [10]

c1ccc2cnncc2c1
inactive: outcome [1] | Potency [2] | Potency [3] | Potency [4] | Potency [5] | outcome [6] | Potency [7] | Potency [8] | Potency [9] | Potency [10]

CCCCCN(CCCCC)C(=O)C(CCC(=O)O)NC(=O)c1ccc(Cl)c(Cl)c1 (stereo unspecified)
inactive: outcome [1] | Potency [2] | Potency [3] | Potency [4] | Potency [5] | outcome [6] | Potency [7] | Potency [9] | Potency [10]

Nc1nc(F)nc2c1ncn2[C@@H]1O[C@H](CO)[C@@H](O)[C@@H]1O
inactive: outcome [1] | Potency [2] | Potency [3] | Potency [4] | Potency [5] | outcome [6] | Potency [7] | Potency [9] | Potency [10]

CCCCN(CCO)CCO
inactive: outcome [1] | Potency [2] | Potency [3] | Potency [4] | Potency [5] | outcome [6] | Potency [7] | Potency [8] | Potency [9] | Potency [10]

CN(C)CCn1nnnc1SCC1=C(C(=O)O)N2C(=O)[C@@H](NC(=O)Cc3csc(N)n3)[C@H]2SC1
inactive: outcome [1] | Potency [2] | Potency [3] | Potency [4] | Potency [5] | outcome [6] | Potency [7] | Potency [8] | Potency [9] | Potency [10]

CCO[Si](C)(OCC)OCC
inactive: outcome [1] | Potency [2] | Potency [3] | Potency [4] | Potency [5] | outcome [6] | Potency [7] | Potency [8] | Potency [9] | Potency [10]

CCCCCOC(=O)Nc1nc(=O)n([C@@H]2O[C@H](C)[C@@H](O)[C@H]2O)cc1F
inactive: outcome [1] | Potency [2] | Potency [3] | Potency [4] | Potency [5] | outcome [6] | Potency [7] | Potency [8] | Potency [9] | Potency [10]

CCCCCCCCCCC1CO1 (stereo unspecified)
inactive: outcome [1] | Potency [2] | Potency [3] | Potency [4] | Potency [5] | outcome [6] | Potency [7] | Potency [8] | Potency [9] | Potency [10]

c1ccc(SCCSc2ccccc2)cc1
inactive: outcome [1] | Potency [2] | Potency [3] | Potency [4] | Potency [5] | outcome [6] | Potency [7] | Potency [8] | Potency [9] | Potency [10]

COc1ccc(COC=O)cc1
inactive: outcome [1] | Potency [2] | Potency [3] | Potency [4] | Potency [5] | outcome [6] | Potency [7] | Potency [8] | Potency [9] | Potency [10]

O=C(CCOCCOCCOCCOCCC(=O)Nc1c(I)cc(I)c(C(=O)O)c1I)Nc1c(I)cc(I)c(C(=O)O)c1I
inactive: outcome [1] | Potency [2] | Potency [3] | Potency [4] | Potency [5] | outcome [6] | Potency [7] | Potency [8] | Potency [9] | Potency [10]

CC(=O)N[C@@H](CCC(N)=O)C(=O)O
inactive: outcome [1] | Potency [2] | Potency [3] | Potency [4] | Potency [5] | outcome [6] | Potency [7] | Potency [8] | Potency [9] | Potency [10]

Oc1cc(O)c2c(c1)O[C@H](c1ccc(O)c(O)c1)[C@H](O)C2
inactive: outcome [1] | Potency [2] | Potency [3] | Potency [4] | Potency [5] | outcome [6] | Potency [7] | Potency [8] | Potency [9] | Potency [10]

Source: PubChem BioAssay (Tox21)
